Several values for one entry are separate records, joined by “and”; a condition that tells them apart may be missing. Equal values may be shown once. Among all 5,500 compounds or so, about 2,000 (36%) were called active. Not shown: some 18% with an inconclusive outcome. No stated cut-off is given here; in the data, active means normalized growth mostly below about 0.91 (no sharp cut-off); inconclusive means no clear call, values can overlap the other calls; inactive means mostly above about 0.92. The list shows a part of the results.
Assay: chemical genetic growth profiling, strain panel (AID 1159580);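 further: tested at 20 µM; growth read once vehicle control cultures reached saturation at 30 °C; 1 = growth at the plate median or of vehicle wells; lower values mean less growth of the strain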
Conditions: S. cerevisiae deletion strains, growth OD

Measured: normalized growth

CNc1ccccc1C(=O)N1CCc2c([nH]c3ccccc23)C1=O
inactive: locus YAL021C, strain ccr4, hits give low values 0.962 | locus YAL026C, strain drs2, hits give low values 1 | locus YAL030W, strain snc1, hits give low values 0.995 | locus YBL061C, strain skt5, hits give low values 1 | locus YBR009C, strain hhf1, hits give low values 0.981 | locus YBR021W, strain FUR4, hits give low values 0.954 | locus YBR023C, strain chs3, hits give low values 1 | locus YBR171W, strain sec66, hits give low values 0.991 | locus YBR229C, strain ROT2, hits give low values 1.01 | locus YBR231C, strain swc5, hits give low values 0.996 | locus YBR279W, strain paf1, hits give low values 0.992 | locus YCL011C, strain gbp2, hits give low values 0.983 | locus YCL016C, strain dcc1, hits give low values 0.981 | locus YCL029C, strain bik1, hits give low values 0.996 | locus YCL069W, strain vba3, hits give low values 0.987 | locus YCR088W, strain abp1, hits give low values 1 | locus YDL005C, strain med2, hits give low values 0.997 | locus YDL035C, strain GPR1, hits give low values 0.995 | locus YDL040C, strain nat1, hits give low values 0.99 | locus YDL074C, strain BRE1, hits give low values 0.976 | locus YDL101C, strain DUN1, hits give low values 1.02 | locus YDL185W, strain tfp1, hits give low values 0.996 | locus YDL192W, strain arf1, hits give low values 0.975 | locus YDR001C, strain nth1, hits give low values 0.98 | locus YDR069C, strain doa4, hits give low values 0.966 | locus YDR101C, strain arx1, hits give low values 0.964 | locus YDR137W, strain rgp1, hits give low values 0.991 | locus YDR159W, strain sac3, hits give low values 1.03 | locus YDR162C, strain NBP2, hits give low values 1.01 | locus YDR195W, strain ref2 1.01 | locus YDR297W, strain sur2, hits give low values 1 | locus YDR318W, strain mcm21, hits give low values 0.997 | locus YDR334W, strain swr1, hits give low values 0.991 | locus YDR335W, strain msn5, hits give low values 0.996 | locus YDR388W, hits give low values 0.979 | locus YDR392W, strain spt3, hits give low values 0.908 | locus YDR502C, strain sam2, hits give low values 0.967 | locus YEL003W, strain gim4, hits give low values 0.987 | locus YEL037C, strain rad23, hits give low values 0.992 | locus YEL061C, strain CIN8 (second series), hits give low values 0.989 | locus YEL061C, strain CIN8, hits give low values 1.01 | locus YER015W, strain faa2, hits give low values 0.992 | locus YER016W, strain bim1, hits give low values 0.985 | locus YER110C, hits give low values 0.986 | locus YER111C, strain swi4, hits give low values 1 | locus YER155C, strain BEM2 (second series), hits give low values 1.01 | locus YER155C, strain BEM2, hits give low values 0.997 | locus YER167W, strain BCK2, hits give low values 1 | locus YFR010W, strain ubp6, hits give low values 0.965 | locus YGL078C, strain dbp3, hits give low values 0.971 | locus YGL086W, strain mad1, hits give low values 0.964 | locus YGL167C, strain pmr1, hits give low values 0.98 | locus YGL173C, strain kem1, hits give low values 0.997 | locus YGL227W, strain vid30, hits give low values 1 | locus YGL240W, strain doc1, hits give low values 1 | locus YGL248W, strain PDE1, hits give low values 1.02 | locus YGL253W, strain hxk2, hits give low values 0.989 | locus YGR078C, strain PAC10, hits give low values 1.01 | locus YGR135W, strain pre9, hits give low values 1 | locus YGR229C, strain SMI1, hits give low values 1 | locus YGR252W, strain gcn5, hits give low values 0.924 | locus YHR013C, strain ard1, hits give low values 0.958 | locus YHR027C, strain rpn1, hits give low values 0.991 | locus YHR030C, strain SLT2, hits give low values 1.01 and 0.995 | locus YHR079C, strain IRE1 (second series), hits give low values 0.981 | locus YHR079C, strain IRE1, hits give low values 0.986 | locus YHR094C, strain hxt1, hits give low values 0.984 | locus YHR129C, strain ARP1, hits give low values 1.01 | locus YHR142W, strain chs7, hits give low values 0.975 | locus YHR200W, strain rpn10, hits give low values 0.987 | locus YIL066C, strain RNR3, hits give low values 1.01 | locus YIL073C, strain SPO22, hits give low values 0.957 | locus YIL125W, strain kgd1, hits give low values 0.968 | locus YIR030C, strain dcg1, hits give low values 0.975 | locus YJL092W, strain hpr5, hits give low values 0.991 | locus YJL095W, strain BCK1 (second series), hits give low values 1.01 | locus YJL095W, strain BCK1, hits give low values 1.01 and 1.06 | locus YJL115W, strain asf1, hits give low values 0.976 | locus YJL129C, strain trk1, hits give low values 0.982 | locus YJL134W, strain LCB3, hits give low values 1.01 | locus YJL154C, strain vps35, hits give low values 0.989 | locus YJL164C, strain tpk1, hits give low values 0.963 | locus YJL166W, strain qcr8, hits give low values 0.992 | locus YJL168C, strain set2, hits give low values 0.989 | locus YJL187C, strain SWE1 (second series), hits give low values 1 | locus YJL187C, strain SWE1, hits give low values 0.981 | locus YJR043C, strain POL32, hits give low values 0.986 | locus YJR066W, strain TOR1, hits give low values 0.94 | locus YJR075W, strain HOC1, hits give low values 1 | locus YKL009W, strain mrt4, hits give low values 0.949 | locus YKL068W, hits give low values 1 | locus YKL085W, strain MDH1 (second series), hits give low values 0.994 | locus YKL085W, strain MDH1, hits give low values 0.994 | locus YKL160W, strain elf1, hits give low values 0.973 | locus YKR001C, strain vps1, hits give low values 0.941 | locus YKR026C, strain gcn3, hits give low values 1.01 | locus YKR091W, strain srl3, hits give low values 0.989 | locus YLL001W, strain dnm1, hits give low values 0.982 | locus YLL026W, hits give low values 1 | locus YLL041C, strain sdh2, hits give low values 1 | locus YLR027C, strain aat2, hits give low values 0.995 | locus YLR039C, strain RIC1, hits give low values 0.812 | locus YLR058C, strain SHM2, hits give low values 1.01 | locus YLR102C, strain apc9, hits give low values 0.977 | locus YLR113W, strain HOG1, hits give low values 1.1 | locus YLR221C, strain rsa3, hits give low values 1.01 | locus YLR258W, strain gsy2, hits give low values 0.993 | locus YLR262C, strain YPT6 (second series), hits give low values 0.975 | locus YLR262C, strain YPT6, hits give low values 0.823 | locus YLR268W, strain sec22, hits give low values 0.954 | locus YLR320W, strain mms22, hits give low values 1 | locus YLR330W, strain CHS5, hits give low values 1.01 | locus YLR342W, strain FKS1 (second series), hits give low values 0.998 | locus YLR342W, strain FKS1, hits give low values 0.991 | locus YLR357W, strain rsc2, hits give low values 0.973 | locus YLR370C, strain arc18, hits give low values 0.998 | locus YLR371W, strain rom2, hits give low values 0.986 | locus YLR384C, strain iki3, hits give low values 1.02 | locus YLR418C, strain cdc73, hits give low values 0.917 | locus YML016C, strain PPZ1, hits give low values 1.02 | locus YML032C, strain rad52, hits give low values 0.989 | locus YML120C, strain ndi1, hits give low values 0.983 | locus YML124C, strain tub3, hits give low values 0.985 | locus YMR058W, strain fet3, hits give low values 0.994 | locus YMR078C, strain ctf18, hits give low values 0.986 | locus YMR125W, strain sto1, hits give low values 0.965 | locus YMR129W, hits give low values 0.988 | locus YMR205C, strain PFK2, hits give low values 0.984 | locus YMR223W, strain ubp8, hits give low values 1 | locus YMR231W, strain pep5, hits give low values 0.999 | locus YMR263W, strain SAP30, hits give low values 1.01 | locus YMR307W, strain GAS1, hits give low values 0.949 | locus YNL067W, strain RPL9B, hits give low values 1.01 | locus YNL071W, strain lat1, hits give low values 0.993 | locus YNL153C, strain GIM3, hits give low values 1.01 | locus YNL183C, strain NPR1, hits give low values 1.01 | locus YNL209W, strain ssb2, hits give low values 0.985 | locus YNL233W, strain BNI4, hits give low values 0.996 | locus YNL248C, strain rpa49, hits give low values 0.986 | locus YNL250W, strain rad50, hits give low values 1 | locus YNL271C, strain bni1, hits give low values 0.989 | locus YNL298W, strain CLA4, hits give low values 0.977 | locus YNL307C, strain MCK1, hits give low values 0.985 | locus YNL322C, strain KRE1 (second series), hits give low values 1 | locus YNL322C, strain KRE1, hits give low values 1.01 | locus YNR049C, strain mso1, hits give low values 0.989 | locus YNR052C, strain pop2, hits give low values 1.02 | locus YOL006C, strain TOP1, hits give low values 0.974 | locus YOL012C, strain htz1 0.736 | locus YOL147C, strain pex11, hits give low values 0.979 | locus YOR001W, strain rrp6, hits give low values 1.01 | locus YOR061W, strain CKA2, hits give low values 1.01 | locus YOR069W, strain VPS5, hits give low values 1.01 | locus YOR070C, strain gyp1, hits give low values 0.985 | locus YOR080W, strain dia2, hits give low values 1 | locus YOR083W, strain WHI5, hits give low values 0.967 | locus YOR106W, strain vam3, hits give low values 0.924 | locus YOR136W, strain idh2, hits give low values 0.974 | locus YOR144C, strain elg1, hits give low values 0.979 | locus YOR184W, strain ser1, hits give low values 0.979 | locus YOR231W, strain MKK1, hits give low values 1.01 | locus YOR265W, strain rbl2, hits give low values 1 | locus YOR270C, strain vph1, hits give low values 0.979 | locus YOR290C, strain snf2, hits give low values 0.944 | locus YOR316C, strain cot1, hits give low values 0.982 | locus YPL051W, strain arl3, hits give low values 0.982 | locus YPL055C, strain LGE1, hits give low values 0.991 | locus YPL078C, strain atp4, hits give low values 0.973 | locus YPL106C, strain sse1, hits give low values 0.997 | locus YPL240C, strain hsp82, hits give low values 0.986 | locus YPL241C, strain CIN2, hits give low values 1 | locus YPL256C, strain CLN2, hits give low values 1 | locus YPR119W, strain clb2, hits give low values 0.978 | locus YPR141C, strain kar3, hits give low values 0.994 | locus YPR163C, strain tif3, hits give low values 0.99 | locus YPR167C, strain met16, hits give low values 0.989 | strain wtn01, hits give low values 0.961

Reference: PubChem BioAssay AID1159580 (chemical genetic matrix, 2015)
